The values below come from paper PMC4336329 (PLoS ONE, 2015).

In all, about 310,000 compounds went through this assay and about 14,000 (4.5%) showed an effect of 50% or more. Effects have a minus sign here. This is one part of a sample in which strong results are shown more often than they occur.
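Also: peak tail current of the secondary pulse compared with the same well before compound.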

The target of the test is human ether-à-go-go-related gene (hERG) potassium channel (human, UniProt Q12809). Nature of the test: primary screen, population patch clamp on CHO cells stably expressing hERG; higher = less effect of the substance.
Chain of human ether-à-go-go-related gene (hERG) potassium channel (Q12809 whole entry, looked up): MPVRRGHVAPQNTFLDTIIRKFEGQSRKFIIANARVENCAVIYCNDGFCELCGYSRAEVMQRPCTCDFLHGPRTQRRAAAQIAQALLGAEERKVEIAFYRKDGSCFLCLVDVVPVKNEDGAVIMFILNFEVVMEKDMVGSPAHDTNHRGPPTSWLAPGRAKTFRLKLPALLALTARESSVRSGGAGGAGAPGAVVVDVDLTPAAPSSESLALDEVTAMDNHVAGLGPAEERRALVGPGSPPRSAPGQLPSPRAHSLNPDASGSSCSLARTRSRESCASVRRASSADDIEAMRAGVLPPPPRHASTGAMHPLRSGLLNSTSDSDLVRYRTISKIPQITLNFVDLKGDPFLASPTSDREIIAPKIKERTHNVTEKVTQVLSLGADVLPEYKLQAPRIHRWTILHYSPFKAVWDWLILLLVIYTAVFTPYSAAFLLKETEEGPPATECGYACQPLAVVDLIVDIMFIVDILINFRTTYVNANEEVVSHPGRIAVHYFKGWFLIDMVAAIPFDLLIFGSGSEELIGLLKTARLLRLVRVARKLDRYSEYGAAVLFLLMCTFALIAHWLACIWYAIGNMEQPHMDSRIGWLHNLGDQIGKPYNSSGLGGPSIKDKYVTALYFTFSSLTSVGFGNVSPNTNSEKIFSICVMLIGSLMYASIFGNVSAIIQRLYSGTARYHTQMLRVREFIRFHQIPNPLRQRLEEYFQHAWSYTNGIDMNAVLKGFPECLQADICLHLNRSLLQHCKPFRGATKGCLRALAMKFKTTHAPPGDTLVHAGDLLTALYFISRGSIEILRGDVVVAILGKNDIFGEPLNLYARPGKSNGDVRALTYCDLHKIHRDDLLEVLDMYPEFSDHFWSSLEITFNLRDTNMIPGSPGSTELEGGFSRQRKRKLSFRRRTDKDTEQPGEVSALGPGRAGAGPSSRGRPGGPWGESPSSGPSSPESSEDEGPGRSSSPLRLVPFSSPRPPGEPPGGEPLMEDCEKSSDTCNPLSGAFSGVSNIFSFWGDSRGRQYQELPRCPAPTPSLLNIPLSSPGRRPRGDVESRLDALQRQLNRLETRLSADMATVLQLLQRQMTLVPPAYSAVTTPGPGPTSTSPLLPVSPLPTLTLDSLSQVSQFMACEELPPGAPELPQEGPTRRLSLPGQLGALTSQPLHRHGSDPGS
As for `O=C(CCOc1ccccc1)Nc1ccnn1C1CCN(Cc2ccc(O)cc2)CC1`, the “hERG current change (%, negative = inhibition) at 10uM” value is -31.3%.
`Cn1c(CNC(=O)OC(C)(C)C)nnc1SCC(=O)N1CCOCC1`: the “hERG current change (%, negative = inhibition) at 10uM” value was determined as 8.91%.
As to `O=C(C1CC(=O)N(c2ccccc2)C1)N1CCN(c2ccc(F)cc2)CC1` (centres unmarked), the “hERG current change (%, negative = inhibition) at 10uM” value was -56.7%.
For `Cl.OC(COCC1COc2ccccc2O1)CN1CCN(c2ccccc2)CC1` (centres unmarked) the value was -64.1%; for `Cc1ccc2cccc(S(=O)(=O)NC3CCS(=O)(=O)C3)c2n1` (centres unmarked), -7.02%.
Regarding `CCOC(=O)c1ccc(NC(=O)N2CCN(Cc3ccccc3)CC2)cc1`, the “hERG current change (%, negative = inhibition) at 10uM” value is -11.1%.
With `CN(C)CCSc1nc(-c2ccccc2)nc2c1CCC2`, the “hERG current change (%, negative = inhibition) at 10uM” value is given as -61.3%.
The figure for `Cc1nc2ccccc2n1/N=C/c1ccc([N+](=O)[O-])o1` is -58.9%; for `CCN(C(=S)Nc1cccc(C)c1)c1ccccc1` it is 13.2%.
The figure for `Cc1cc(C)nc(N/N=C/c2cn[nH]c2-c2ccc(F)cc2)n1` is 8.66%; for `NC(=S)NC1CC2CC1C1C=CCC21` (centres unmarked) it is 6.66%.
As for `O=C(O)CCC(=O)Nc1cc(C(F)(F)F)cc(C(F)(F)F)c1`, the “hERG current change (%, negative = inhibition) at 10uM” value stood at 15.1%.
For the molecule `CCC1Oc2ccccc2N(CC(=O)NCCC2=CCCCC2)C1=O` (centres unmarked), the “hERG current change (%, negative = inhibition) at 10uM” value was 3.64%.
On to `COc1ccc(C2=NS(=O)(=O)N(C)C(C(=O)Nc3ccc(F)cc3F)=C2)cc1`, for which the “hERG current change (%, negative = inhibition) at 10uM” value is reported as 10.1%.
For the molecule `CC(C)CNC(=S)NC(=O)c1csc([N+](=O)[O-])c1`, the “hERG current change (%, negative = inhibition) at 10uM” value is 9.85%.
`COc1ccc(C(=O)Nc2nc3ccccc3s2)cc1`: the “hERG current change (%, negative = inhibition) at 10uM” value is listed as 11.6%.
Take `COc1ccc(CN2CCN(C(=O)Cn3nc(C(=O)O)c4ccccc4c3=O)CC2)cc1F`: the “hERG current change (%, negative = inhibition) at 10uM” value was -37.4%.
For `Cc1cc(Nc2ccccc2)c2c([N+](=O)[O-])ccc(C)c2n1`, the “hERG current change (%, negative = inhibition) at 10uM” value is recorded as -24.7%.
Consider `O=S(=O)(c1cnc[nH]1)N1CCN(c2ccc(F)cc2)CC1`, for which the “hERG current change (%, negative = inhibition) at 10uM” value is listed as -3%.
For `O=C(NCCc1ccccc1)C1CCN(C(=O)c2ccc(F)cc2)CC1`, the “hERG current change (%, negative = inhibition) at 10uM” value worked out at -2.25%.
The figure for `CC(C)[C@H](NC(=O)N1CCC(Cc2ccccc2)CC1)C(=O)O` is 6.12%.
Take `O=C(NC(=S)N1CCN(c2nc(-c3ccccc3)cs2)CC1)c1cncc(Br)c1`: the “hERG current change (%, negative = inhibition) at 10uM” value was 17%.
Consider `O=C(c1cc2sccc2n1Cc1ccccc1)N1CCCc2ccccc21`, for which the “hERG current change (%, negative = inhibition) at 10uM” value is 1.8%.
